Results on 38 sequences are retold here after the OligoGym collection.
Also: reference of the scale not given here.

The target of the first assay is PHF23. In words: pooled miR-30 sensor sort-seq; sequence = guide strand. Conditions: shRNA.
Consider TACCATGATGTCCTCGTCCATG, for which the sensor-assay potency score (higher = more potent) is -1.2. Sequence TTTTATAGACAACTGTCCCATT had a sensor-assay potency score (higher = more potent) of -0.805. Sequence TTCAGAGTCTGTATCACTGGGG had a sensor-assay potency score (higher = more potent) of 0.423.

In another assay the target is PHF8. Described as above. To be noted: shRNA.
In turn, TTTCACAAAATCACCAAGCTTC displayed a sensor-assay potency score (higher = more potent) of 0.0269. The sequence TTCCAAACTAATGACATTGAGG came in with a sensor-assay potency score (higher = more potent) of -0.716. Turning to TTGAGCTGCATCTCGATGTTAA, the sensor-assay potency score (higher = more potent) is -0.768. Still for that read-out and setting: then TTGCTTTCTGGAAAGAGCCTGT, with -0.163. On the same count and under the same terms, then TTGCTATCTTGGTTCGCCGAGA, with -0.723.

TTGGATAAACTCTTCACCCTTT showed a sensor-assay potency score (higher = more potent) of 0.593. Consider TCACACTCGATCATGAAGCGGG, for which the sensor-assay potency score (higher = more potent) is 0.234.

The sequence TTTGCTATCTTGGTTCGCCGAG yielded a sensor-assay potency score (higher = more potent) of -0.492. Same read-out and setting: then TTTGTCAGAACCAACATAGTGT, with 0.088. The same measure, in the same setting: in the case of AACACTTGTAGCACTTGTCCAC it was -0.0267. In turn, TTCTGCTTGAACGATGACCTGT displayed a sensor-assay potency score (higher = more potent) of 0.147.

With TTCAACACCAACACAACTGCCA, the sensor-assay potency score (higher = more potent) was found to be 0.225.

The target in another assay is PIK3AP1. Described as above. Conditions: shRNA.
TTCCTCTTTAATGTGACTCTTG yielded a sensor-assay potency score (higher = more potent) of -0.151.

With TTCGATTAAGTCTTCATCCTTT, the sensor-assay potency score (higher = more potent) turned out to be 0.829.

The sequence AAGTCTAGGAACTCCTCGCTGT showed a sensor-assay potency score (higher = more potent) of 0.0251. Take TTACTTGTGCTACTTGCTGTGC: the sensor-assay potency score (higher = more potent) is -0.439. As for TACTCGTCGATGAACTGCCGCA, the sensor-assay potency score (higher = more potent) was -0.193. For TAGACGATGAGGATGTCGCATC, the sensor-assay potency score (higher = more potent) was -0.908. As for TTGCCTTCTAAAAACTTGCGGA, the sensor-assay potency score (higher = more potent) is -0.361. The same measure, in the same setting: then TTTAATGTGACTCTTGAGCATG, with -0.893. Sequence TTAAGGTCAACAGTCATGCTAT displayed a sensor-assay potency score (higher = more potent) of -0.337.

TTCTTCAGTCCATACTTCGCAG yielded a sensor-assay potency score (higher = more potent) of -0.885. TTGTCATCATATCTTCTTCTTC had a sensor-assay potency score (higher = more potent) of -0.605. Still for that read-out and setting: then TAGCCGTTTAAGATTTTCCTGC, with -0.144.

The next assay deals with PIK3R4. The description is as above. To be noted: shRNA.
In turn, TTCAATTTTATTTAGCACTTGT returned a sensor-assay potency score (higher = more potent) of 0.585.

TTATTTTCATATCTGAGCCAGC: the sensor-assay potency score (higher = more potent) was -0.787. TAAACTAGTCAAGTACATCTTA had a sensor-assay potency score (higher = more potent) of 0.418. On the same count and under the same terms, in the case of TATCTGAAAAATAACTCTCTAC it was -0.529; in that of TTTTATTTAGCACTTGTTCAGG, -0.266; in that of TAATAGCTTACAACCATCTTTT, -0.784. In turn, TTCCTTTAAAACACTGAGCAGA registered a sensor-assay potency score (higher = more potent) of -0.752.

As for TTTTGTAGCAGTCCTAACTGGC, the sensor-assay potency score (higher = more potent) is -0.0245.

The sequence TTACAGTAGACATCAGCTGTAC gave a sensor-assay potency score (higher = more potent) of 0.0221.

Consider TTGTCTCGCACATACTGCCTAA, for which the sensor-assay potency score (higher = more potent) is -0.86. Still for that read-out and setting: in the case of TAGCAAAGTAACAACTTTCTGC it was 0.5.
